Reference: PubChem BioAssay (NCATS)
Records with an inconclusive call do not appear. Calls of active or inactive are those of the source. Calls follow the shape of the dose curve; as a rule, active = well fitted cell-killing curve with a large enough effect; inconclusive = small, poorly fitted or top-dose-only effect, or effect the other way; inactive = flat fitted curve, though single readings scatter. *1 amine or outer side, *2 acyl side, *3 side chain or, on linkers, in order; H or OH if unused. Where a SMILES comes first, the peptide text is derived from it. Bridges are numbered along the chain shown (N, C = ends). [ ]: non-standard residue; d: D form. The star is where a group is joined. ξ: configuration not given here. ξhTyr(3S-OH,4S-OH,3'-OSO3H) = NC(C(=O)O)[C@H](O)[C@@H](O)c1ccc(O)c(OS(=O)(=O)O)c1; Orn(4R-OH,5R-OH) = O=C([C@H](C[C@@H](O)[C@@H](O)N[*:3])N[*:1])[*:2]; X2 = CCCCCOc1ccc(-c2cc(-c3ccc(C(=O)*)cc3)no2)cc1; X3 = C[C@H]1CN([*:1])C(C(=O)[*:2])[C@H]1O; ξGln(3R-OH) = NC(=O)C[C@@H](O)C(N)C(=O)O; ξPro(4R-OH) = O=C(O)C1C[C@@H](O)CN1; ξThr(3R) = C[C@@H](O)C(N)C(=O)O

Legend:
Test in all cases: Primary qHTS to identify gynecologic anti-cancer compounds using libraries of approved drugs and bioactive compounds (AID 1345084); also: nearly all actives have a fitted effect of over 55% in size
Settings in all cases: Gynecologic cancer cell panel viability, ATPlite luminescence, 48 h; series mostly up to 57.5 µM
[1] = tested on: PA-1
Outline: (§1)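 Cytotoxicity screen measuring ATP content by luciferase luminescence. Each compound is applied at five concentrations for 48 h at 37 C with 5% CO2.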

[2] = tested on: SKOV3
Outline: as §1

[3] = tested on: Tov-21-G
Outline: as §1

[4] = tested on: Tov112D
Outline: as §1
% is scaled to controls: 0 for no effect and ±100 for the full control effect.

COC(=O)C1(O)C(OC(C)=O)CCC2C3(CC(c4ccoc4)OC3=O)C(C)=CCC21C(=O)OC (stereo unspecified)
inactive: Potency [1] | Potency [2] | Potency [3] | Potency [4]

CC12CC(c3ccoc3)OC(=O)C1CCC1(C)C2CCC(O)C1(C)O (stereo unspecified)
inactive: Potency [1] | Potency [2] | Potency [3] | Potency [4]

Cc1ccc(Cl)cc1N(CC(=O)Nc1c(F)cccc1F)S(C)(=O)=O
inactive: Potency [1] | Potency [2] | Potency [3] | Potency [4]

CC1(C)OC(=O)CC(O)C2(C)C1CC(=O)C1(C)C2C(O)CC2(C)C(c3ccoc3)OC(=O)C3OC321 (stereo unspecified)
inactive: Potency [1] | Potency [2] | Potency [3] | Potency [4]

CC(C)=CC1C[C@](C)(O)[C@@H]2[C@H]3CCC4[C@@]5(C)CC[C@H](O[C@@H]6OC[C@H](O)[C@H](O[C@@H]7O[C@H](CO[C@@H]8O[C@H](CO)[C@@H](O)[C@H](O)[C@H]8O)[C@@H](O)[C@H](O)[C@H]7O)[C@H]6O[C@@H]6O[C@@H](C)[C@H](O)[C@@H](O)[C@H]6O)C(C)(C)[C@@H]5CC[C@@]4(C)[C@@]34CO[C@@]2(C4)O1 (stereo partly specified)
inactive: activity change, negative = cytotoxicity [1] 0.967% [at 11.6 µM] | activity change, negative = cytotoxicity [2] 2.44% [at 11.6 µM] | activity change, negative = cytotoxicity [3] 9.39% [at 11.6 µM] | activity change, negative = cytotoxicity [4] 6.5% [at 11.6 µM]

CC(C)CC(=O)NCCn1cc(C(=O)O)c(=O)cc1C(O)c1ccccc1 (stereo unspecified)
inactive: Potency [1] | Potency [2] | Potency [3] | Potency [4]

C=C1CC2C3(C)C=CC(=O)OC(C)(C)C3CC(OC(C)=O)C2(C)C2C(=O)OC(C)C(=O)C12C (stereo unspecified)
inactive: Potency [1] | Potency [2] | Potency [3] | Potency [4]

CC(=O)OCC(Cc1ccccc1)NC(=O)C(Cc1ccccc1)NC(=O)c1ccccc1 (stereo unspecified)
inactive: Potency [1] | Potency [2] | Potency [3] | Potency [4]

COc1cc(O)cc(C)c1C(=O)OC1C(CO)OC(n2ccc(=O)[nH]c2=O)C1OC(C)=O (stereo unspecified)
inactive: Potency [1] | Potency [2] | Potency [3] | Potency [4]

CCC(=O)OCC(=O)[C@@]1(OC(=O)CC)[C@@H](C)C[C@H]2[C@@H]3CCC4=CC(=O)C=C[C@]4(C)[C@@]3(F)[C@@H](O)C[C@@]21C
inactive: Potency [1] | Potency [2] | Potency [3] | Potency [4]

Fc1ccc(-c2c3cccc(C(F)(F)F)c3nn2Cc2ccc(F)cc2Cl)cc1
inactive: Potency [1] | Potency [2] | Potency [3] | Potency [4]

C=C1[C@H](OC(C)=O)[C@H]2[C@@H](OC(C)=O)C(C)C[C@]2(OC(C)=O)C(=O)[C@H](C)/C=C/C(C)(C)C(=O)[C@H](OC(=O)C(C)C)[C@H]1OC(C)=O (stereo partly specified)
inactive: Potency [1] | Potency [2] | Potency [3] | Potency [4]

COc1ccc(C2OCC3C(c4cc(OC)c5c(c4)OCO5)OCC23)cc1OC (stereo unspecified)
inactive: Potency [1] | Potency [2] | Potency [3] | Potency [4]

Cc1cccc(NC(=O)CN2CCC(c3ccccn3)CC2)c1
inactive: Potency [1] | Potency [2] | Potency [3] | Potency [4]

CC1(C)CC[C@]2(C(=O)O[C@@H]3O[C@H](CO)[C@@H](O)[C@H](O)[C@H]3O)CC[C@]3(C)C(=CCC4[C@@]5(C)CC[C@H](OC6OC(C(=O)O)C(OC7OC(CO)C(O)C(O)C7O)C(O)C6O)C(C)(C)C5CC[C@]43C)C2C1 (stereo partly specified)
inactive: activity change, negative = cytotoxicity [1] 3.63% [at 11.6 µM] | activity change, negative = cytotoxicity [2] 0% [at 11.6 µM] | activity change, negative = cytotoxicity [3] 2.32% [at 11.6 µM] | activity change, negative = cytotoxicity [4] 1.83% [at 11.6 µM]

C=C(C(=O)O)[C@@H]1CC[C@H](C)[C@@H]2CC(=O)C(C)=C2C1
inactive: Potency [1] | Potency [2] | Potency [3] | Potency [4]

N#CC1C(=O)N=C(c2cc(Cl)ccc2O)C=C1c1cc(OCc2ccccc2)cc(OCc2ccccc2)c1 (stereo unspecified)
inactive: Potency [1] | Potency [2] | Potency [3] | Potency [4]

C=C(C(=O)O)[C@H]1C[C@]2(C)C(=O)CC[C@]23O[C@H]1C[C@@H]3C
inactive: Potency [1] | Potency [2] | Potency [3] | Potency [4]

C[C@H](/C=C/[C@@]1(O)[C@H](C)CC(=O)CC1(C)C)O[C@@H]1O[C@H](CO[C@@H]2OC[C@@H](O)[C@H](O)[C@H]2O)[C@@H](O)[C@H](O)[C@H]1O
inactive: Potency [1] | Potency [2] | Potency [3] | Potency [4]

C[C@@H]1[C@H](O)[C@@H]2OC(=O)C3=C2[C@H](CCC3)[C@@]12C[C@@H](c1ccoc1)OC2=O
inactive: Potency [1] | Potency [2] | Potency [3] | Potency [4]

O=C(/C=C/c1ccc(O)c(O)c1)O[C@H]1[C@@H]2C=CO[C@@H](O[C@@H]3O[C@H](CO)[C@@H](O)[C@H](O)[C@H]3O)[C@@H]2[C@@]2(CO)O[C@@H]12
inactive: Potency [1] | Potency [2] | Potency [3] | Potency [4]

COc1cc(O[C@@H]2O[C@H](CO[C@H]3OC[C@](O)(CO)[C@H]3O)[C@@H](O)[C@H](O)[C@H]2O)cc(OC)c1O
inactive: Potency [1] | Potency [2] | Potency [3] | Potency [4]

CC1=C2C[C@@]3(C)[C@@H](CCC[C@@H]3C)C[C@@]2(O)OC1=O
inactive: Potency [1] | Potency [2] | Potency [3] | Potency [4]

CC(=O)N[C@H](Cc1c[nH]c2ccccc12)C(=O)OCc1cc(C(F)(F)F)cc(C(F)(F)F)c1
inactive: Potency [1] | Potency [2] | Potency [3] | Potency [4]

COC(=O)C1=COC(OC2OC(CO)C(O)C(O)C2O)C2C(COC(=O)/C=C/c3ccc(O)cc3)C(O)C(O)C12 (stereo unspecified)
inactive: Potency [1] | Potency [2] | Potency [3] | Potency [4]

COC(=O)[C@]1(C)CCC[C@@]2(C)C(=O)CC[C@H]3C(=O)C=C(CC[C@@H]21)C3O (stereo partly specified)
inactive: Potency [1] | Potency [2] | Potency [3] | Potency [4]

CC1(C)CC[C@]2(C(=O)O[C@@H]3O[C@H](CO)[C@@H](O)[C@H](O)[C@H]3O)CC[C@]3(C)C(=CCC4[C@@]5(C)CC[C@H](O[C@H]6O[C@H](CO)[C@@H](O)[C@H](O[C@@H]7O[C@H](CO)[C@@H](O)[C@H](O)[C@H]7O)[C@H]6O)C(C)(C)C5CC[C@]43C)[C@@H]2C1 (stereo partly specified)
inactive: activity change, negative = cytotoxicity [1] 3.09% [at 11.6 µM] | activity change, negative = cytotoxicity [2] -4.14% [at 11.6 µM] | activity change, negative = cytotoxicity [3] -3.87% [at 11.6 µM] | activity change, negative = cytotoxicity [4] -5.45% [at 11.6 µM]

COc1cc2c(cc1O)CC(O)(CO)C(CO)C2c1ccc(OC2OC(CO)C(O)C(O)C2O)c(OC)c1 (stereo unspecified)
inactive: Potency [1] | Potency [2] | Potency [3] | Potency [4]

CCC(C)(C)C1CCc2c(sc(NC(=O)c3ccc(Br)cc3)c2C#N)C1 (stereo unspecified)
inactive: Potency [1] | Potency [2] | Potency [3] | Potency [4]

C=C(C(=O)O)[C@@H]1CC[C@@]2(C)CCC[C@@](C)(O)[C@@H]2C1
inactive: Potency [1] | Potency [2] | Potency [3] | Potency [4]

CC(=O)N[C@H]1[C@H](O[C@H]2CC[C@]3(C)C4CC=C5[C@@H]6CC(C)(C)CC[C@]6(C(=O)O)[C@H](O)C[C@@]5(C)[C@]4(C)CC[C@H]3C2(C)C)O[C@H](CO)[C@@H](O)[C@@H]1O (stereo partly specified)
inactive: Potency [1] | Potency [2] | Potency [3] | Potency [4]

CC(C)c1c(NC(=O)Nc2ccc(Cl)cc2)c(=O)n(-c2ccccc2)n1C
inactive: Potency [1] | Potency [2] | Potency [3] | Potency [4]

C/C=C1/[C@H](O[C@@H]2O[C@H](CO)[C@@H](O)[C@H](O)[C@H]2O)OC=C(C(=O)OC)[C@H]1CC(=O)OCCc1ccc(O)c(O)c1
inactive: Potency [1] | Potency [2] | Potency [3] | Potency [4]

OC[C@H]1O[C@@H](OCc2ccccc2)[C@H](O)[C@@H](O)[C@@H]1O
inactive: Potency [1] | Potency [2] | Potency [3] | Potency [4]

C/C=C1/CC2C(=O)Nc3cc(O)c(OC)cc3C(=O)N2C1 (stereo unspecified)
inactive: Potency [1] | Potency [2] | Potency [3] | Potency [4]

C/C=C/C=C/C(=O)OC1CC/C=C/C(O)C(O)C(CCC)OC1=O (stereo unspecified)
inactive: Potency [1] | Potency [2] | Potency [3] | Potency [4]

COC(=O)[C@]1(C)CCC[C@@]2(C)[C@@H]3CC[C@@H]4C[C@@]3(CC[C@@H]21)C[C@H]4C(=O)O
inactive: Potency [1] | Potency [2] | Potency [3] | Potency [4]

C[C@H]1[C@H](C)CC[C@]2(C(=O)O)CC[C@]3(C(=O)O)C(=CCC4[C@@]5(C)CC[C@H](O[C@@H]6O[C@@H](C)[C@H](O)[C@@H](O)[C@H]6O)C(C)(C)C5CC[C@]43C)[C@H]12 (stereo partly specified)
inactive: Potency [1] | Potency [2] | Potency [3] | Potency [4]

CC(=O)O[C@@H]1C=C2[C@H](CC[C@@]3(C)[C@@]2(O)CC[C@H]2Cc4c([nH]c5ccccc45)[C@@]23C)O[C@@H]1C(C)(C)O
inactive: Potency [1] | Potency [2] | Potency [3] | Potency [4]

CCCCCOc1ccc(-c2cc(-c3ccc(C(=O)N[C@H]4C[C@@H](O)[C@@H](O)NC(=O)C5[C@@H](O)[C@@H](C)CN5C(=O)C([C@H](O)CC(N)=O)NC(=O)C([C@H](O)[C@@H](O)c5ccc(O)c(OS(=O)(=O)O)c5)NC(=O)C5C[C@@H](O)CN5C(=O)C([C@@H](C)O)NC4=O)cc3)no2)cc1 (stereo partly drawn) (X2-[Orn(4R-OH,5R-OH)][ξThr(3R)][ξPro(4R-OH)][ξhTyr(3S-OH,4S-OH,3'-OSO3H)][ξGln(3R-OH)][X3]; lactam 1-C)
inactive: Potency [1] | Potency [2] | Potency [3] | Potency [4]

CC1=CCC(O)C2(C)CCC3C(C)C(=O)OC3C12 (stereo unspecified)
inactive: Potency [1] | Potency [2] | Potency [3] | Potency [4]

COc1cc(C)c(C(=O)NC2C(C)OC(OC3CCC(C)C4C3C=C(C)C3/C(C)=C\CC/C(C)=C/C5(C)C=C(C(=O)O)C(C)CC56OC(=O)/C(=C(\O)C34C)C6=O)C(O)C2(C)O)c(O)c1 (stereo unspecified)
inactive: activity change, negative = cytotoxicity [1] -2.04% [at 11.6 µM] | activity change, negative = cytotoxicity [2] -10.1% [at 11.6 µM] | activity change, negative = cytotoxicity [3] 4.24% [at 11.6 µM] | activity change, negative = cytotoxicity [4] 8.49% [at 11.6 µM]

O=C(O)C[C@H]1CCC(=O)[C@@H]1C/C=C\CCO
inactive: Potency [1] | Potency [2] | Potency [3] | Potency [4]

CC1(C)CC[C@]2(C(=O)O)CC[C@]3(C)C(=CCC4[C@@]5(C)CC[C@H](O[C@@H]6O[C@H](C(=O)O)[C@@H](O)[C@H](O)[C@H]6O)C(C)(C)C5CC[C@]43C)C2C1 (stereo partly specified)
inactive: Potency [1] | Potency [2] | Potency [3] | Potency [4]
